# Records with an inconclusive call do not appear. A number with no mark means an inactive call. The source made the active and inactive calls. Calls come from the whole dose curve; as a rule, active = well fitted curve in the direction sought with a large enough effect; inconclusive = small, poorly fitted or top-dose-only effect, or another doubt; inactive = no such curve, though single readings can be large or run the other way.
# Experiment: qHTS Assay for Identifying Gametocytocidal Compounds (AID 743244);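 for max response: actives lower the fluorescent signal which means gametocytes are killed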
# Details: P. falciparum 3D7 stage III-V gametocytes, alamarBlue, 72 h; max response: hits give low values
# Method in brief: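 Fluorescence at Ex 525/Em 598 nm, recorded 24 h after alamarBlue addition, reports residual metabolic activity of 3D7 gametocytes (stages III–V) following 72 h compound exposure at 37 °C, 5% CO2.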
# % is set by controls: 0 for no effect and ±100 for the full control effect; potency is the fitted concentration of half-maximal effect.
Structure (SMILES),max response [%],Potency
COc1cc(C(=O)N2CCCCCCC2)cc(OC)c1OC,12.8,–
CCN1CCN(C(=O)N[C@@H](C(=O)N[C@@H]2C(=O)N3C(C(=O)O)=C(CSc4nnnn4C)CS[C@H]23)c2ccc(O)cc2)C(=O)C1=O,14.5,–
c1ccc(-c2nc[nH]c2-c2ccccc2)cc1,-4.96,–
CNCCc1ccccn1,-0.406,–
N#CCC(=O)NN,-7.78,–
C#C[C@]1(O)CC[C@H]2[C@@H]3CCc4cc(OC)ccc4[C@H]3CC[C@@]21C,-2.6,–
CC(CNC1CCCCC1)OC(=O)c1ccccc1 (configuration not stated),10.4,–
CN1CCN(C2=Nc3cc(F)ccc3Cc3ccccc32)CC1,29,–
O=C(O)Cc1csc(-c2ccc(Cl)cc2)n1,-4.61,–
OCCOCCN1CCN(C2=Nc3ccccc3Sc3ccccc32)CC1,-0.0618,–
CCCCCCCCCCCCOCCOCCOCCOCCOCCOCCOCCOCCOCCO,14.7,–
COc1cc(N)c(Cl)cc1C(=O)NC1CCN(Cc2ccccc2)CC1,-0.971,–
CNCCCCOc1ccccc1Cc1ccccc1,–,18.7 µM (active)
O=C(c1ccc(F)cc1)C1CCN(CCn2c(=S)[nH]c3ccccc3c2=O)CC1,-2.47,–
COc1ccc(CN(CCN(C)C)c2ncccn2)cc1,-8.37,–
CCCCN=C(N)N=C(N)N,0.948,–
C[C@H]1[C@H]2CC[C@H]3[C@@H]4CC=C5C[C@@H](N(C)C)CC[C@]5(C)[C@H]4CC[C@]23CN1C,-6.8,–
